# Tests used:
# Assay in all cases: DAPPL (digital affinity profiling via proximity ligation, sequencing); 10 mM Tris-HCl pH 7.5, 50 mM NaCl, 1 mM DTT, 4% glycerol, room temperature, 30 min; GST-TFs on glutathione beads, 16-mer random dsDNA library, 0.1% formaldehyde crosslink after washing; high values mean tight binding
# [1] = biological target: T1, FEV (Homo sapiens, UniProt Q99581 1-238); settings: protein: recombinant; tags: N-terminal GST; dsDNA, one strand shown
# T1 sequence: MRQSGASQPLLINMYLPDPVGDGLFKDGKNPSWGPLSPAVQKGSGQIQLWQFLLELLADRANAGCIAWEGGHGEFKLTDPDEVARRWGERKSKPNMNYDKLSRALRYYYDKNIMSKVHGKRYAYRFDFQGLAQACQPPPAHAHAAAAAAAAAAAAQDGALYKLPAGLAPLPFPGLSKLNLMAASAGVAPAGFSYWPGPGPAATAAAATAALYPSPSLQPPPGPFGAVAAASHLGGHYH
# How it was run: (§1)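 GST fusions of human transcription factors were expressed in yeast and captured with glutathione beads. Once given DNA barcodes and pooled alongside a tag-only sample, they were incubated for 30 min at room temperature with 200 nmole of a random double-stranded 16-mer DNA library in Tris/NaCl/DTT/glycerol buffer, then washed, crosslinked (0.1% formaldehyde), proximity-ligated, PCR-amplified and sequenced on an Illumina NextSeq500. The binding signal of each hexamer is its read frequency for a factor divided by its frequency for the tag-only sample.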
# [2] = biological target: ETV5 (Homo sapiens, UniProt P41161 1-510); settings: protein: recombinant; tags: N-terminal GST; dsDNA, one strand shown
# Sequence of ETV5 (P41161 whole entry): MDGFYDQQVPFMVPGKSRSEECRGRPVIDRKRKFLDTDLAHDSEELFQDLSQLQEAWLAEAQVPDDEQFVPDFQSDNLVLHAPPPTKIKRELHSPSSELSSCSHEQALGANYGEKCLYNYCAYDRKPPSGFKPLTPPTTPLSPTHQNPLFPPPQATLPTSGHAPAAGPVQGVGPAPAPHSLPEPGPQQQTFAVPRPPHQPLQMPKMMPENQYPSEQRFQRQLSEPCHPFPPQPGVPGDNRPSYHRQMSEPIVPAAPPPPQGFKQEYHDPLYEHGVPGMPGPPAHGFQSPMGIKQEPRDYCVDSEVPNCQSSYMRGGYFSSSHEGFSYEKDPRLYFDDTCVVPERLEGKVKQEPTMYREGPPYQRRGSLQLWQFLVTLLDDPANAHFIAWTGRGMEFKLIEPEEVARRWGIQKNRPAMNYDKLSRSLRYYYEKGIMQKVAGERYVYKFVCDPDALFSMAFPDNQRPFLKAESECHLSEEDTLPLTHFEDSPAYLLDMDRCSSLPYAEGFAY
# How it was run: as §1
# [3] = biological target: HSF1 (Homo sapiens, UniProt Q00613 1-529); settings: protein: recombinant; tags: N-terminal GST; chain copies: 3; dsDNA, one strand shown
# Sequence of HSF1 (Q00613 whole entry): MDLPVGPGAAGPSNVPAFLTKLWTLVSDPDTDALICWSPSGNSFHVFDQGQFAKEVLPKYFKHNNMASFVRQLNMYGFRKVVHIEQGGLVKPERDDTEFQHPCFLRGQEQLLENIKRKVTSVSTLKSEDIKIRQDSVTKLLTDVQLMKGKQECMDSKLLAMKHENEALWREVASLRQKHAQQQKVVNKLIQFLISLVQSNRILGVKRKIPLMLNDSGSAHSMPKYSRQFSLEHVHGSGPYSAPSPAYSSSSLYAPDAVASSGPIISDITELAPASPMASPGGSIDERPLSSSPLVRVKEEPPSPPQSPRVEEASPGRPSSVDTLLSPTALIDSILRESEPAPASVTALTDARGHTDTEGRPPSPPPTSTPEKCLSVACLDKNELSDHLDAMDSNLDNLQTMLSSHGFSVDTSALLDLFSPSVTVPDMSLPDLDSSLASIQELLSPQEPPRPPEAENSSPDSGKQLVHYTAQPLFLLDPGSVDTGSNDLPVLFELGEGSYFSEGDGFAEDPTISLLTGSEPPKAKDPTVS
# How it was run: as §1
# [4] = biological target: T2, SPIC (Homo sapiens, UniProt Q8N5J4 1-248); settings: protein: recombinant; tags: N-terminal GST; dsDNA, one strand shown
# T2 sequence: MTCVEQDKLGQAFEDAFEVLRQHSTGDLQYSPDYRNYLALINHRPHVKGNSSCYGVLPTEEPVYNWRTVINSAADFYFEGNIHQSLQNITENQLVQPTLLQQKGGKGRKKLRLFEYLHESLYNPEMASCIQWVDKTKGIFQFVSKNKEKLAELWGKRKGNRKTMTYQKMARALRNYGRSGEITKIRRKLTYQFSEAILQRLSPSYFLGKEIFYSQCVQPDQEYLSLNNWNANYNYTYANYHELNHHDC
# How it was run: as §1
# [5] = biological target: ELF4 (Homo sapiens, UniProt Q99607 1-663); settings: protein: recombinant; tags: N-terminal GST; dsDNA, one strand shown
# Sequence of ELF4 (Q99607 whole entry): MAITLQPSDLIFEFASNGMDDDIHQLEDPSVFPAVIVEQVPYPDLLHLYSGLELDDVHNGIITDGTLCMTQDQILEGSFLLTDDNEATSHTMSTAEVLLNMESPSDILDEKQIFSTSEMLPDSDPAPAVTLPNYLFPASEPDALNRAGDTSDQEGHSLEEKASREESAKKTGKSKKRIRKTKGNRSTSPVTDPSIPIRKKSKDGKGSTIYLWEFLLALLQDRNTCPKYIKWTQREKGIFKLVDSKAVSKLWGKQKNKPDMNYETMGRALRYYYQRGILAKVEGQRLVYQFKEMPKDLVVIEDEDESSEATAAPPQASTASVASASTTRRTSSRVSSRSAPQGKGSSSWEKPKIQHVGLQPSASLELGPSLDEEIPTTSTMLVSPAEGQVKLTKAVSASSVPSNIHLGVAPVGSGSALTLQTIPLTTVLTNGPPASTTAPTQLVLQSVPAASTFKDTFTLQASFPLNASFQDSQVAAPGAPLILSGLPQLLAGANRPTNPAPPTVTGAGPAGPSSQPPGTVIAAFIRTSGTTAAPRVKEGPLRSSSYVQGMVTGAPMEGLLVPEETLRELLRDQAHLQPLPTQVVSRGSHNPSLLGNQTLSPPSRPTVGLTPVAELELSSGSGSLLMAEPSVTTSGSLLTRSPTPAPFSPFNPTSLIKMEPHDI
# How it was run: as §1
# [6] = biological target: T3, ELK4 (Homo sapiens, UniProt P28324-2 1-405); settings: protein: recombinant; tags: N-terminal GST; dsDNA, one strand shown
# T3 sequence: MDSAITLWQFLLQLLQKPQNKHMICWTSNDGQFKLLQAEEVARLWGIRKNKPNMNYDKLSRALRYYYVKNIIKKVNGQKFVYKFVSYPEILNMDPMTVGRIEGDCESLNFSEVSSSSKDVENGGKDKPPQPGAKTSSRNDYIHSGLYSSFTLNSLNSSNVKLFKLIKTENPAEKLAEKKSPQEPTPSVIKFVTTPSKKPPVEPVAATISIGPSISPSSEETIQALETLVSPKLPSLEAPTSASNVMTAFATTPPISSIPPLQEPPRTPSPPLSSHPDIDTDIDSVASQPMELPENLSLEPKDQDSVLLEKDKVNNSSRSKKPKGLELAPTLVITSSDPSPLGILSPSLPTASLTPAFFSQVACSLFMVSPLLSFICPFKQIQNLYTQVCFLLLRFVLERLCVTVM
# How it was run: as §1
# [7] = biological target: T4, ETV2 (Homo sapiens, UniProt O00321 1-342); settings: protein: recombinant; tags: N-terminal GST; dsDNA, one strand shown
# T4 sequence: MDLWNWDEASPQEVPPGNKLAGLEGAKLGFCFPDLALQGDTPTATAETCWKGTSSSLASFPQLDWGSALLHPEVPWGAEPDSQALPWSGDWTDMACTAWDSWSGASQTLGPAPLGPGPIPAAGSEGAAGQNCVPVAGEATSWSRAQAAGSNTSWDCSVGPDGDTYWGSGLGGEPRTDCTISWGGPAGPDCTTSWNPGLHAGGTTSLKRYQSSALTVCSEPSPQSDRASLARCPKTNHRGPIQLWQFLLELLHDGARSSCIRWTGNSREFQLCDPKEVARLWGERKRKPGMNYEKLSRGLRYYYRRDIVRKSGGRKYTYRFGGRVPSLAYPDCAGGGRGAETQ
# How it was run: as §1
# [8] = biological target: T5, ELF3 (Homo sapiens, UniProt P78545 1-371); settings: protein: recombinant; tags: N-terminal GST; dsDNA, one strand shown
# T5 sequence: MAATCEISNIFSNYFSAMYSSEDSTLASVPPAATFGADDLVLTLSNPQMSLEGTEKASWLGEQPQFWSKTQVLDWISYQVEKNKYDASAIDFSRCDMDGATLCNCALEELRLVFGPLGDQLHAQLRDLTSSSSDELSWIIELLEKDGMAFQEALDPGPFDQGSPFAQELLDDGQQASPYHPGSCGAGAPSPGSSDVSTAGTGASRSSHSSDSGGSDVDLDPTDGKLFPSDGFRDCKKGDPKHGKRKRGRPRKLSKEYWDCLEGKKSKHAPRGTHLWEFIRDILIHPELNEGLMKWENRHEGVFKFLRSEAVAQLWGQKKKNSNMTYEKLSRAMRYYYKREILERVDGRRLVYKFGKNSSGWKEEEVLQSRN
# How it was run: as §1
# [9] = biological target: CRX (Homo sapiens, UniProt O43186 1-299); settings: protein: recombinant; tags: N-terminal GST; dsDNA, one strand shown
# Sequence of CRX (O43186 whole entry): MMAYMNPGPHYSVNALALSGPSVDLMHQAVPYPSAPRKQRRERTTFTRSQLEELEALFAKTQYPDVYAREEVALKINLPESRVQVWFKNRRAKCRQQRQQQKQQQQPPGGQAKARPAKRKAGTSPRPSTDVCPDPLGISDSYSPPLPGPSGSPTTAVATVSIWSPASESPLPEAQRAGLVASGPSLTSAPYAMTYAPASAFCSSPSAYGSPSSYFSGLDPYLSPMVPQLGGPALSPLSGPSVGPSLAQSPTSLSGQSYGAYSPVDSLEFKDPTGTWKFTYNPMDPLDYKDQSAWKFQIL
# How it was run: as §1
# [10] = biological target: ETV1 (Homo sapiens, UniProt P50549 1-477); settings: protein: recombinant; tags: N-terminal GST; dsDNA, one strand shown
# Sequence of ETV1 (P50549 whole entry): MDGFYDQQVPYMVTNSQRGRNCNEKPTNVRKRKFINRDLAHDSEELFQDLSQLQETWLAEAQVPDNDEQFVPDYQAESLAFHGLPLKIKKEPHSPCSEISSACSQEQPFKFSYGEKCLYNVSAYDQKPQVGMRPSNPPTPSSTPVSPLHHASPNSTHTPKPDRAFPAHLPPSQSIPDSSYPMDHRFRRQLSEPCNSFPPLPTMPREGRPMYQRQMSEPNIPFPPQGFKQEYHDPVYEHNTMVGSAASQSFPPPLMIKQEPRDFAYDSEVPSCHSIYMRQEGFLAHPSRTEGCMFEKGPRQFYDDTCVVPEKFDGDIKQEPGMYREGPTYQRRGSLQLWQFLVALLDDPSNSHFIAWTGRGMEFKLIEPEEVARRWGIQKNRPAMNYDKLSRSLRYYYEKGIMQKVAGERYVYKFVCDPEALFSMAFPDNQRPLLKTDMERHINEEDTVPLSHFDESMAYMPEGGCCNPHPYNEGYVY
# How it was run: as §1
# [11] = biological target: T6, ERF (Homo sapiens, UniProt P50548 1-548); settings: protein: recombinant; tags: N-terminal GST; dsDNA, one strand shown
# T6 sequence: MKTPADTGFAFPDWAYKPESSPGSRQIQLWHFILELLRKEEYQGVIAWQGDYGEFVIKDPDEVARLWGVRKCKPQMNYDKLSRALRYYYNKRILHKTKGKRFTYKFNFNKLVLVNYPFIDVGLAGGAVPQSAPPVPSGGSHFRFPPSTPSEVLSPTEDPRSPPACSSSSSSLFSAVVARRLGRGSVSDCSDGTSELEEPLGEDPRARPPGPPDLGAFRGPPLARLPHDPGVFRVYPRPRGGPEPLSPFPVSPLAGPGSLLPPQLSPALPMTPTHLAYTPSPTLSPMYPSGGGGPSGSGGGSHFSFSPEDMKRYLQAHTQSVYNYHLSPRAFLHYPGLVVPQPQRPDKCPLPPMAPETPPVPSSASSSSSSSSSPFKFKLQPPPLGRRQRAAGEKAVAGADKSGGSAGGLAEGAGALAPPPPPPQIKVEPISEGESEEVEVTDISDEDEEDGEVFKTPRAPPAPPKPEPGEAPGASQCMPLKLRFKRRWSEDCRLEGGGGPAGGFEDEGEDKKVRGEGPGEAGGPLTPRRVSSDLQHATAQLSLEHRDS
# How it was run: as §1
# [12] = biological target: T7, ETV3L (Homo sapiens, UniProt Q6ZN32 1-361); settings: protein: recombinant; tags: N-terminal GST; dsDNA, one strand shown
# T7 sequence: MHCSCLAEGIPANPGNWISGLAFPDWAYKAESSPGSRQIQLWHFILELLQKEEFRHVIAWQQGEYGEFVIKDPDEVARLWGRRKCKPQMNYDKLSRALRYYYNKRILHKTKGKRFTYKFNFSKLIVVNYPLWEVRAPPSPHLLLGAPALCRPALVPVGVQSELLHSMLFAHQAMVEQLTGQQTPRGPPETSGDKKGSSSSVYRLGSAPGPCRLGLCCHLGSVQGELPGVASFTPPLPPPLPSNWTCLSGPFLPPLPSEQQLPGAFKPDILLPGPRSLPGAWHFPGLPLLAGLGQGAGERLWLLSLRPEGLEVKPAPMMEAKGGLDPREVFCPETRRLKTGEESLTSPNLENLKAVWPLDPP
# How it was run: as §1
# [13] = biological target: T8, ETS2 (Homo sapiens, UniProt P15036 1-469); settings: protein: recombinant; tags: N-terminal GST; dsDNA, one strand shown
# T8 sequence: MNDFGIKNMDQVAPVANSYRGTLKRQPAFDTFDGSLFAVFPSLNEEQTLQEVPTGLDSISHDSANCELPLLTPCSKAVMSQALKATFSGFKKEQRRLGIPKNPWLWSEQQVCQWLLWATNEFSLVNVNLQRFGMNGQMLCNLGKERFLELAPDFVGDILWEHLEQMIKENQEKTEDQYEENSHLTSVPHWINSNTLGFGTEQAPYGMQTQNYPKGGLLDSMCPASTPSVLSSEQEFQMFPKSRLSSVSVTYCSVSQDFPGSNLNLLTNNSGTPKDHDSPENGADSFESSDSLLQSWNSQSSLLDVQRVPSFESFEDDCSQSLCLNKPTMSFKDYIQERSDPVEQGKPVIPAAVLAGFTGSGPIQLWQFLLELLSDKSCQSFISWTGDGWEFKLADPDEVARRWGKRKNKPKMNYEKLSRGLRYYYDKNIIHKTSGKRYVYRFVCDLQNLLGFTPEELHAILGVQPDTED
# How it was run: as §1
# [14] = biological target: T9, SPDEF (Homo sapiens, UniProt O95238 1-335); settings: protein: recombinant; tags: N-terminal GST; dsDNA, one strand shown
# T9 sequence: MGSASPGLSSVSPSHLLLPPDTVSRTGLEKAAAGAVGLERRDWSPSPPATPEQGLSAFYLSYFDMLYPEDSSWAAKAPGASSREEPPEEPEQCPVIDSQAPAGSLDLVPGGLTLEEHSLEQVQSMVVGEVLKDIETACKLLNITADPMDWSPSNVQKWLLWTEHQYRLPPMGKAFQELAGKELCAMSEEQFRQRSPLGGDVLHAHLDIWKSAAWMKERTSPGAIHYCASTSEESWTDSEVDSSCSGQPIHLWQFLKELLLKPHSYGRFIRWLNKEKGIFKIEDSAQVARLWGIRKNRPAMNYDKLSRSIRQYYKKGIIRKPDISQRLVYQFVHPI
# How it was run: as §1
# [15] = biological target: T10, ETV7 (Homo sapiens, UniProt Q9Y603 1-341); settings: protein: recombinant; tags: N-terminal GST; dsDNA, one strand shown
# T10 sequence: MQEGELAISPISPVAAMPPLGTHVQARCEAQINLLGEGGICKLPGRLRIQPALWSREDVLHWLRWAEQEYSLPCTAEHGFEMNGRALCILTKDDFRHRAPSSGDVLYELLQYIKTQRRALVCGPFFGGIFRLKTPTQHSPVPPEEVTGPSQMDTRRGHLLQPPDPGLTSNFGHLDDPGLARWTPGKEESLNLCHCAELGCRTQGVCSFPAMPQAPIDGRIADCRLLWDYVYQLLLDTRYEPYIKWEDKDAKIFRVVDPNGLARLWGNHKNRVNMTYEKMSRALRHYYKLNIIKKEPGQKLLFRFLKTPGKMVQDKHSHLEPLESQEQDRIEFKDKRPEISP
# How it was run: as §1
# [16] = biological target: T11, ELF5 (Homo sapiens, UniProt Q9UKW6-2 1-255); settings: protein: recombinant; tags: N-terminal GST; dsDNA, one strand shown
# T11 sequence: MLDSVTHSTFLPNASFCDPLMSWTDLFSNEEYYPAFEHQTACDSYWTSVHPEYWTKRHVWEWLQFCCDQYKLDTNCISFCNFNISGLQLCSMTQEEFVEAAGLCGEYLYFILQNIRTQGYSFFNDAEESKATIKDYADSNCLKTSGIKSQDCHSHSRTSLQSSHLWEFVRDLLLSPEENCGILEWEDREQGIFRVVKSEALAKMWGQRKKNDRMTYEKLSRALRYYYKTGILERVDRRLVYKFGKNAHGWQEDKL
# How it was run: as §1
# [17] = biological target: T12, ETV3 (Homo sapiens, UniProt P41162-2 1-143); settings: protein: recombinant; tags: N-terminal GST; dsDNA, one strand shown
# T12 sequence: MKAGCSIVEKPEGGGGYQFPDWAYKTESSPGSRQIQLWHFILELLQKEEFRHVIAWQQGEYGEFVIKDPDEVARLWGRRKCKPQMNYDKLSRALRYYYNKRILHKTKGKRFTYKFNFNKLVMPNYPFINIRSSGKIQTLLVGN
# How it was run: as §1
# [18] = biological target: ETV6 (Homo sapiens, UniProt P41212 1-452); settings: protein: recombinant; tags: N-terminal GST; dsDNA, one strand shown
# Sequence of ETV6 (P41212 whole entry): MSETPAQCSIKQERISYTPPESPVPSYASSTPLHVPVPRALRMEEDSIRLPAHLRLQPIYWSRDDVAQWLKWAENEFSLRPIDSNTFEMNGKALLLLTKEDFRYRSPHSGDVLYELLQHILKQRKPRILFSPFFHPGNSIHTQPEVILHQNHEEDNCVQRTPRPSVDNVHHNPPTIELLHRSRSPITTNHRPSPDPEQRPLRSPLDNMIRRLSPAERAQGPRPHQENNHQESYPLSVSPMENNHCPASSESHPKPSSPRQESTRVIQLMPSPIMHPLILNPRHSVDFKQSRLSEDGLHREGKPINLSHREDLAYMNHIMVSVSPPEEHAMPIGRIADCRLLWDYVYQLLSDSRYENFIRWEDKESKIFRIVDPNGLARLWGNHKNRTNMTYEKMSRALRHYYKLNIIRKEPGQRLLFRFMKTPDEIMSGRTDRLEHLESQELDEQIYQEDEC
# How it was run: as §1
sequence,measurement,setting,value
ACCTGC,binding signal,[1],"1.5 fold enrichment (6-mer frequency, TF over GST control)"
same,binding signal,[2],"1.53 fold enrichment (6-mer frequency, TF over GST control)"
same,binding signal,[3],"1.27 fold enrichment (6-mer frequency, TF over GST control)"
same,binding signal,[4],"1.22 fold enrichment (6-mer frequency, TF over GST control)"
same,binding signal,[5],"1.47 fold enrichment (6-mer frequency, TF over GST control)"
same,binding signal,[6],"1.59 fold enrichment (6-mer frequency, TF over GST control)"
same,binding signal,[7],"1.39 fold enrichment (6-mer frequency, TF over GST control)"
same,binding signal,[8],"1.65 fold enrichment (6-mer frequency, TF over GST control)"
same,binding signal,[9],"1.22 fold enrichment (6-mer frequency, TF over GST control)"
same,binding signal,[10],"1.57 fold enrichment (6-mer frequency, TF over GST control)"
same,binding signal,[11],"1.35 fold enrichment (6-mer frequency, TF over GST control)"
same,binding signal,[12],"1.42 fold enrichment (6-mer frequency, TF over GST control)"
same,binding signal,[13],"1.5 fold enrichment (6-mer frequency, TF over GST control)"
same,binding signal,[14],"1.4 fold enrichment (6-mer frequency, TF over GST control)"
same,binding signal,[15],"1.48 fold enrichment (6-mer frequency, TF over GST control)"
same,binding signal,[16],"1.39 fold enrichment (6-mer frequency, TF over GST control)"
same,binding signal,[17],"1.44 fold enrichment (6-mer frequency, TF over GST control)"
same,binding signal,[18],"1.66 fold enrichment (6-mer frequency, TF over GST control)"

# From publication PMC7862700, “An all-to-all approach to the identification of sequence-specific readers for epigenetic DNA modifications on cytosine”
